A short description of experiment [1]: inhibitors of TNFa-induced NFkB p65 translocation, primary screen, imaging, HUVEC, MLSMR starter and 10KST1 sets (AID 438;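 active = inhibition above 20% together with a positive visual image hit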;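 also: compound added about 3h40 before a 20 min TNFalpha stimulation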;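 as to inhibition: signal is the nuclear over cytoplasmic p65 intensity ratio per well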). The settings on record: HUVEC TNFa-induced p65 nuclear translocation; cell count: measured here: nuclei count (cytotoxicity indicator), at 2.08 µM; inhibition: at 2 µM, stronger effect = higher value, 0% TNFa-plus-vehicle, 100% no-TNFa wells.
Experiment [2] is described as follows: inhibitors of mutant huntingtin aggregation, primary screen, imaging, exon1htt(103Q)mCFP cells, high-content imaging (AID 483;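 active = visual image review flags a hit and inhibition of aggregation exceeds 20%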;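 also: compound exposure lasted 3 days before fixation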;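 as to nuclei count: percent of the per-plate median nuclei count of sample wells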). The settings on record: exon1htt(103Q)mCFP cell line, aggregate imaging, at 2 µM; inhibition of aggregation: stronger effect = higher value; nuclei count: measured here: cell count, toxicity.
The nature of experiment [3]: inhibitors of E-selectin induction by TNFa, primary screen, imaging, HUVEC, immunofluorescence, MLSMR starter and 10KST1 sets (AID 487;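 active = visually confirmed hit in the image check and inhibition above 20%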;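 as to inhibition: signal is fraction of cell area covered by stained E-selectin grains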;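 as to nuclei count: 100% = median nuclei count of all wells on the same plate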). The settings on record: HUVEC TNFalpha-induced E-selectin immunofluorescence imaging, at 2 µM; inhibition: stronger effect = higher value; nuclei count: measured here: cell number, toxicity.
In experiment [4] the target is Voltage-gated potassium channel subunit beta-2 (Rattus norvegicus) (UniProt P62483). Description: KvBeta enzyme negative modulators, primary screen, biochemical, NADPH fluorescence (AID 622;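 active = fluorescence slope higher than the sample average by over 3 SD, cut at about -0.22 in these data, passing the limit was not always enough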;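 also: slope of raw intensity against log time taken from 70 to 1610 s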). The settings on record: recombinant KvBeta, 4-cyanobenzaldehyde reduction, at 10 µM, stronger effect = higher value.
The target is the same in experiment [5]. Put plainly: KvBeta positive modulators, primary screen, biochemical, NADPH fluorescence (AID 623;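 active = NADPH fluorescence slope more negative than the mean of all samples by about 3 SD, 99.7% confidence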;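 also: fluorescence intensity change per second fitted from 20 to 320 s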). The settings on record: Recombinant KvBeta, NADPH fluorescence decrease slope, 10 min; at 10 µM; stronger effect = lower value.
Experiment [6] deals with Alpha-2C adrenergic receptor (Homo sapiens) (UniProt P18825). Put plainly: modulators of alpha2C/GIRK thallium flux, primary screen, cell-based, HEK293 alpha2C/GIRK1/2 (AID 624;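 active = fluorescence slope after compound addition differing from the mean of all screened samples at 99.7% confidence, in either direction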;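 also: slope of fluorescence ratio to pre-addition baseline per second over 15 to 24 s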). The settings on record: thallium flux BTC fluorescence, at 10 µM, actives lie on both sides.
Experiment [7] is described as follows: inhibitors of Sendai virus-induced IRF3 signaling, primary screen, TLR/RLR signaling modifier project, cell-based, Sendai virus stimulus, luciferase, 10K MLSCN set (AID 602276).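 Also: firefly luciferase from ISG56 promoter only with Renilla not read in this screen; 0% = Sendai virus plus DMSO and 100% = medium plus DMSO without virus.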 The settings on record: HEK293 RL24 IRF3 luciferase reporter, at 10 µM, stronger effect = higher value.
The nature of experiment [8]: inhibitors of poly I:C-induced TLR3 signaling, primary screen, cell-based, poly I:C stimulus, luciferase, 10K MLSCN set (AID 602277;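 active = inhibition of the reporter signal at or above 50%; inactive = inhibition below 50%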). The settings on record: HEK293-TLR3 RL24 IRF3 luciferase reporter, at 10 µM, stronger effect = higher value.

What is called inhibition is the change of the read-out against control, counted positive when it falls.

SMILES strings stand for the structures. Activity calls are given as the source filed them.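 The calls were made as follows, unless noted: active = inhibition at or above 50% at 10 µM; inactive = inhibition below 50%.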

Sequence of Alpha-2C adrenergic receptor (Homo sapiens) (P18825 whole entry, looked up): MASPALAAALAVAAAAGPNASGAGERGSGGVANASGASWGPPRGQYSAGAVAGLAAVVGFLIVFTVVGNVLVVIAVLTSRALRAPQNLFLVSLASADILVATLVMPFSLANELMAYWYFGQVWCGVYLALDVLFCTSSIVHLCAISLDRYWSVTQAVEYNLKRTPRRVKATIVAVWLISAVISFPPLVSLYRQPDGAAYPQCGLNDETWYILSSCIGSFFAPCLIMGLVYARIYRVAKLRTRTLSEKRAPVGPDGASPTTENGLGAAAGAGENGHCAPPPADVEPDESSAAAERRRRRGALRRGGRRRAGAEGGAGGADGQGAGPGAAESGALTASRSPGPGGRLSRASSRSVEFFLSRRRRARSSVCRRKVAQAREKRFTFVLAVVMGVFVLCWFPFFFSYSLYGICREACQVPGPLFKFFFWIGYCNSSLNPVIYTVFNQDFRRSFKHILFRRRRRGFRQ
Sequence of Voltage-gated potassium channel subunit beta-2 (Rattus norvegicus) (P62483 whole entry, looked up): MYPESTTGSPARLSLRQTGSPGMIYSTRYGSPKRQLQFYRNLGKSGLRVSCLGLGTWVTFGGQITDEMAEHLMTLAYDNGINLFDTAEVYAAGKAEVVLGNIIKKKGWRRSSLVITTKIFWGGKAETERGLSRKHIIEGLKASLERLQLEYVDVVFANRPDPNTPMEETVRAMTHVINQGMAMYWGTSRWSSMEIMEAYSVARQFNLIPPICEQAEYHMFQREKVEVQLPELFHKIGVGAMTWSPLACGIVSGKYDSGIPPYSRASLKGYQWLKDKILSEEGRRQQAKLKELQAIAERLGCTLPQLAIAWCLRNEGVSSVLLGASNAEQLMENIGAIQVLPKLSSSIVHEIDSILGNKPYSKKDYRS

For the molecule `CCSc1ccccc1C(=O)NCc1ccc(S(N)(=O)=O)cc1`, the cell count in experiment [1] stood at 327. Also, the inhibition is 1.1% (inactive) in experiment [1], -78.4% (inactive) in experiment [3], 18.1% (inactive) in experiment [7] and 16.5% (inactive) in experiment [8]. In experiment [2], the inhibition of aggregation was -5.9% (inactive). The nuclei count in experiment [2] came out at 104%; in experiment [3], 120%. The fluorescence slope in experiment [4] is -0.435 (inactive). For the same molecule, the NADPH fluorescence slope in experiment [5] was -4.5e-05 (inactive). Also, the slope in experiment [6] was 0.00523 (inactive).
Take `CS(=O)(=O)N(CC(=O)Nc1cccc(F)c1)Cc1ccccc1`: the cell count in experiment [1] came out at 381. Besides, the inhibition in experiment [1] was -0.2% (inactive); in experiment [3], -19.3% (inactive); in experiment [7], 5.19% (inactive); in experiment [8] it was 30.7% (inactive). In addition, the inhibition of aggregation in experiment [2] was 2.5% (inactive). The nuclei count in experiment [2] amounted to 107%; in experiment [3], 106%. For the same molecule, the fluorescence slope in experiment [4] is -0.467 (inactive). Also, in experiment [5], the NADPH fluorescence slope was -3.7e-05 (inactive). In addition, the slope in experiment [6] is 0.00637 (inactive).
`CCOc1cc(C2NC(=O)N(C)C(C)=C2C(=O)OC)cc(Br)c1O` (centres undefined): the cell count in experiment [1] is 620. Also, the inhibition in experiment [1] was -17.6% (inactive); in experiment [3], -13.7% (inactive); in experiment [7], -0.511% (inactive); in experiment [8], 5.13% (inactive). Besides, in experiment [2], the inhibition of aggregation is -9.6% (inactive). Also, the nuclei count in experiment [2] amounted to 110%; in experiment [3], 104%. For the same molecule, the fluorescence slope in experiment [4] was -0.611 (inactive). The NADPH fluorescence slope in experiment [5] was -4.2e-05 (inactive). Besides, in experiment [6], the slope is 0.00546 (inactive).
For `COC(=O)NCC(c1cccnc1)N1CCOCC1` (centres undefined), in experiment [1], the cell count worked out at 605. Further, the inhibition is -11% (inactive) in experiment [1], -24% (inactive) in experiment [3], -1.28% (inactive) in experiment [7] and 16.1% (inactive) in experiment [8]. The inhibition of aggregation in experiment [2] was 16.6% (inactive). In addition, the nuclei count is 97.8% in experiment [2] and 105% in experiment [3]. Further, the fluorescence slope in experiment [4] is -0.589 (inactive). The NADPH fluorescence slope in experiment [5] is -3.5e-05 (inactive). In experiment [6], the slope is 0.0059 (inactive).
As to `Cc1ccc2c(c1)sc1ncc(NC(=O)c3ccccc3)c(=O)n12`, the cell count in experiment [1] turned out to be 324. In addition, the inhibition in experiment [1] is 2.1% (inactive); in experiment [3], -27.5% (inactive); in experiment [7] it was -16.1% (inactive); in experiment [8], -38.4% (inactive). The inhibition of aggregation in experiment [2] was -14.3% (inactive). The nuclei count stood at 100% in experiment [2] and 110% in experiment [3]. For the same molecule, the fluorescence slope in experiment [4] was -0.58 (inactive). For the same molecule, the NADPH fluorescence slope in experiment [5] is 6.2e-06 (inactive). In experiment [6], the slope was 0.0047 (inactive).
With `Cc1cc(C)n(C(=O)CCCCCC(=O)n2nc(C)cc2C)n1`, in experiment [1], the cell count was found to be 440. The inhibition in experiment [1] is 5.5% (inactive); in experiment [3], -195% (inactive); in experiment [7] it was 18.5% (inactive); in experiment [8], 26.3% (inactive). Besides, in experiment [2], the inhibition of aggregation is 1.5% (inactive). Besides, the nuclei count in experiment [2] and in experiment [3] was 116% in each case. In addition, the fluorescence slope in experiment [4] was -0.524 (inactive). Moreover, the NADPH fluorescence slope in experiment [5] is 8.7e-06 (inactive). The slope in experiment [6] was 0.0053 (inactive).
For `COc1ccc(/C=N/n2cnnc2SCc2ccc(OC)cc2)cc1`, the cell count in experiment [1] is 378. Moreover, the inhibition in experiment [1] is 3.1% (inactive); in experiment [3] it was -27.7% (inactive); in experiment [7] it was 6.24% (inactive); in experiment [8], 0.256% (inactive). Also, the inhibition of aggregation in experiment [2] is 1.4% (inactive). For the same molecule, the values for the nuclei count in experiment [2] and in experiment [3] were 96.9% and 108%, respectively. Also, in experiment [4], the fluorescence slope was -0.348 (inactive). Further, in experiment [5], the NADPH fluorescence slope was -4.9e-05 (inactive). In addition, in experiment [6], the slope was 0.00577 (inactive).
In the case of `O=C1CCC(c2ccccc2)N1C(=O)c1cccnc1` (centres undefined), in experiment [1], the cell count was found to be 565. The inhibition was -17.3% (inactive) in experiment [1], -57.8% (inactive) in experiment [3], -4.49% (inactive) in experiment [7] and 9.24% (inactive) in experiment [8]. Besides, the inhibition of aggregation in experiment [2] was -4.3% (inactive). For the same molecule, the nuclei count amounted to 98% in experiment [2] and 111% in experiment [3]. The fluorescence slope in experiment [4] was -0.512 (inactive). Further, the NADPH fluorescence slope in experiment [5] was -6.9e-05 (inactive). Besides, the slope in experiment [6] is 0.00593 (inactive).
For the molecule `CC1CN(C2CCCCC2)c2nc3c(c(=O)[nH]c(=O)n3C)n2C1` (centres undefined), the cell count in experiment [1] worked out at 234. Moreover, the inhibition in experiment [1] was -2% (inactive); in experiment [3], 4.4% (inactive); in experiment [7] it was 13.1% (inactive); in experiment [8], 40.3% (inactive). In addition, the inhibition of aggregation in experiment [2] was -5.5% (inactive). Besides, the nuclei count in experiment [2] came out at 77.6%; in experiment [3], 108%. In addition, the fluorescence slope in experiment [4] was -0.642 (inactive). For the same molecule, in experiment [5], the NADPH fluorescence slope is 3.4e-05 (inactive). For the same molecule, the slope in experiment [6] is 0.00609 (inactive).
For the molecule `CC1(C)Cc2c(c(=S)nc(-c3ccccc3)n2CCO)CO1`, the cell count in experiment [1] was found to be 278. Moreover, the inhibition is -0.5% (inactive) in experiment [1], 41.7% (inactive) in experiment [3], 8.44% (inactive) in experiment [7] and 23.5% (inactive) in experiment [8]. For the same molecule, the inhibition of aggregation in experiment [2] was 19% (inactive). Besides, the nuclei count in experiment [2] amounted to 109%; in experiment [3], 93.9%. Further, the fluorescence slope in experiment [4] was -0.501 (inactive). Moreover, in experiment [5], the NADPH fluorescence slope was -5.3e-05 (inactive). Also, the slope in experiment [6] is 0.006 (inactive).
On to `O=C(Nc1ccccc1-c1nc2ccccc2o1)c1ccc2c(c1)OCCO2`, for which the cell count in experiment [1] was found to be 530. Besides, the inhibition was -7.2% (inactive) in experiment [1], 48.6% (inactive) in experiment [3], 11.3% (inactive) in experiment [7] and 13.7% (inactive) in experiment [8]. The inhibition of aggregation in experiment [2] was -29.9% (inactive). The nuclei count in experiment [2] stood at 99.2%; in experiment [3], 87.4%. Moreover, the fluorescence slope in experiment [4] was -0.131 (inactive). The NADPH fluorescence slope in experiment [5] was 1.2e-05 (inactive). In addition, in experiment [6], the slope was 0.0146 (inactive).
Consider `CN(CC(=O)Nc1ccc(F)c(Cl)c1)S(=O)(=O)c1cccc2nsnc12`, for which, in experiment [1], the cell count is 615. Also, the inhibition in experiment [1] was -19.8% (inactive); in experiment [3], -18.3% (inactive); in experiment [7], -14.7% (inactive); in experiment [8], 98.7% (active). Moreover, in experiment [2], the inhibition of aggregation was 5.8% (inactive). Further, the nuclei count is 64.7% in experiment [2] and 108% in experiment [3]. Also, the fluorescence slope in experiment [4] is -0.34 (inactive). Further, the NADPH fluorescence slope in experiment [5] is -3.5e-05 (inactive). For the same molecule, the slope in experiment [6] was 0.00478 (inactive).
Consider `O=C(Nc1ccc(F)cc1F)NC1CC(=O)N(Cc2ccccc2)C1` (centres undefined), for which the cell count in experiment [1] is 664. For the same molecule, the inhibition is 1.6% (inactive) in experiment [1], 4.4% (inactive) in experiment [3], -12.5% (inactive) in experiment [7] and 1.35% (inactive) in experiment [8]. In addition, the inhibition of aggregation in experiment [2] is 22.4% (inactive). Besides, the results for the nuclei count in experiment [2] and in experiment [3] were 66.3% and 103%, respectively. Moreover, the fluorescence slope in experiment [4] was -0.571 (inactive). Besides, the NADPH fluorescence slope in experiment [5] was -1.6e-05 (inactive). Besides, the slope in experiment [6] was 0.0068 (inactive).
As to `C1=Nc2c(NCc3ccccc3)ncnc2Oc2ccccc21`, the cell count in experiment [1] stood at 305. Moreover, the inhibition was -0.2% (inactive) in experiment [1], -17.3% (inactive) in experiment [3], -11.5% (inactive) in experiment [7] and 1.46% (inactive) in experiment [8]. Besides, the inhibition of aggregation in experiment [2] is 3.8% (inactive). Also, the values for the nuclei count in experiment [2] and in experiment [3] were 98.1% and 112%, respectively. For the same molecule, the fluorescence slope in experiment [4] is -0.502 (inactive). Further, the NADPH fluorescence slope in experiment [5] is -2.6e-05 (inactive). For the same molecule, in experiment [6], the slope was 0.00376 (inactive).

The values are drawn from PubChem BioAssay.
